IP6K1 inhibitor: Primary qHTS assay for small molecule inhibitors of Inositol hexaphosphate kinase 1 (IP6K1); Inositol hexakisphosphate kinase 1 (Homo sapiens), Q92551; IP6K1 kinase, ADP-Glo luminescence, 2 h; stronger effect = lower value; activity change, % (series mostly up to about 58 µM); 0.81% of 140,000 active; in the data active = activity change below about -25%
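ADP-Glo luminescence measures ADP made by human IP6K1 during a 2 h RT reaction with ATP/IP6 (mix at 1.3 mM/130 uM); top library doses 57.5 and 19.1 uM final.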
SNCA viab count: GF-AFC viability counterscreen for inhibitors of alpha-synuclein gene (SNCA) expression; HEK-293-SNCA-luc viability, GF-AFC fluorescence, 24 h; Potency, µM (doses to about 57.1 µM), actives largely listed as cytotoxic; 0.12% of 150,000 active; AID 1671193, 2021; also: nearly all actives have a fitted effect of over 30% in size
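Cytotoxicity counterscreen: after 24 h compound treatment of genome-edited SNCA-luciferase HEK-293 cells, live-cell protease substrate GF-AFC read by fluorescence after 30 min; activity scaled between DMSO (0%) and medium-only (-100%), curves Hill-fitted.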
KDM5B inhibitor: Primary screen for KDM5B Histone Demethylases FDH-coupled qHTS | Potency, µM (top dose mostly 57.7 µM), most hits filed as inhibitors | AID 1347165, 2019 | Lysine-specific demethylase 5B (Homo sapiens), Q9UGL1 | KDM5B demethylase, FDH-coupled NADH fluorescence (FDH is formaldehyde dehydrogenase) | 2.6% of 220,000 active; also: nearly all actives have a fitted effect of over 70% in size
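Here, H3K4me3 peptide (12.5 µM in substrate mix) is demethylated by KDM5BΔAP, 200 nM final, after 10 min compound exposure. Formaldehyde product is coupled through FDH (0.25 U/mL in mix) to NADH fluorescence; 30-min ΔRFU feeds dose-response curves.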
SNCA expr inhib: Primary qHTS assay for inhibitors of alpha-synuclein gene (SNCA) expression. HEK-293 SNCA-luciferase knock-in, luminescence, 24 h. Potency, µM (highest dose often 57.2 µM), hits mostly inhibitors. 0.17% of 140,000 active. AID 1671194, 2021; also: nearly all actives have a fitted effect of over 45% in size
Of the large screens only hits and unclear results are named; the others gave an inactive call. An excerpt weighted towards active compounds, which were near 3% of everything screened. Unless noted, calls follow the shape of the dose curve; as a rule, active = well fitted curve in the direction sought with a large enough effect; inconclusive = small, poorly fitted or top-dose-only effect, or another doubt; inactive = no such curve, though single readings can be large; an effect the other way counts as inactive or inconclusive.

O=C1Nc2ccc(-c3cccs3)cc2C(=O)N2CC[C@H](NS(=O)(=O)c3ccc(Cl)cc3)C[C@@H]12	KDM5B inhibitor 32µM
Cc1cn2nc(C(=O)NCc3ccccc3)cc2c(N(C)Cc2ccccc2)n1	KDM5B inhibitor 32µM
CC(=O)N1CC2(CCN(Cc3cc4ccccc4[nH]3)C2)Cc2ccccc21 (stereo unspecified)	KDM5B inhibitor inconclusive
Cc1cccc(CNC(=O)c2cc3c(N(C)Cc4ccccc4)nc(C)cn3n2)c1	KDM5B inhibitor 25µM
CCCc1noc(-c2cccn3c(CNC(=O)c4cccc(Cl)c4)nnc23)n1	KDM5B inhibitor inconclusive
COc1ccc(CC(=O)Nc2ccc3n(c2=O)C[C@H]2C[C@@H]3CN(C(=O)c3ccc(-c4ccccc4)cc3)C2)cc1	KDM5B inhibitor 25µM
COCCOc1ccc(C(=O)N[C@@H]2CN(C(=O)Nc3ccccc3C(=O)OC)CCC[C@H]2O)cc1	none
COc1ccc(F)cc1-c1ccc(CN2CCC(NC(=O)c3ccccn3)C2)cc1 (stereo unspecified)	none (no result: SNCA viab count, KDM5B inhibitor, SNCA expr inhib)
CC(=O)Nc1cccc(-c2ccc3c(n2)CN(Cc2ccccc2)C(=O)CO3)c1	none
CNC(=O)[C@@H]1CN(C(=O)c2ccc3cc[nH]c3c2)C[C@H]1C1CCN(C)CC1	KDM5B inhibitor 20µM
O=C(O)CCC(=O)N1Cc2ccccc2CC2(CCCCN2CCc2ccccc2)C1 (stereo unspecified)	KDM5B inhibitor active
O=C(NC1CCN(Cc2cccc(-c3ccc(F)c(F)c3)c2)CC1)c1ccccc1Cl	none (no result: KDM5B inhibitor)
CCCn1cc2c3c(cccc31)CN(C(=O)c1cccc(C#N)c1)CC2	KDM5B inhibitor inconclusive
Cn1cc(CN2CCc3ccccc32)ccc1=O	SNCA viab count inconclusive, KDM5B inhibitor 10µM
Cc1noc(C)c1-c1cc2cc(CN(C)C)oc2c(-c2ccc([S+](C)(=O)[O-])cc2)n1	KDM5B inhibitor 39.8µM
CN1CCN(c2nccc3c(=O)cc(N(C)C4CCOCC4)oc23)CC1	KDM5B inhibitor 40µM
CCOC(=O)C(Cc1cc(N2CCN(S(=O)(=O)c3c(Cl)cccc3Cl)CC2)ccc1Cl)OC (stereo unspecified)	none (no result: SNCA viab count, KDM5B inhibitor, SNCA expr inhib)
COc1ccc(Cl)cc1C(=O)N[C@@H]1CN(c2ncccn2)C[C@H]1CN(C)C	KDM5B inhibitor inconclusive
O=C(NCc1nnc2ccc(-c3ccc(F)cc3)nn12)c1ccc(Cl)s1	KDM5B inhibitor 28µM
O=C1CC(c2noc(-c3ccc(F)cc3)n2)CN1c1ccc(Cl)cc1 (stereo unspecified)	KDM5B inhibitor inconclusive
CC(C)C[C@H](NC(=O)CNC(=O)OCc1ccccc1)C(=O)N[C@@H](Cc1ccccc1)C(=O)CCl	SNCA viab count 23.8µM (no result: KDM5B inhibitor, SNCA expr inhib)
CNC(=O)[C@@H]1CN(C(=O)c2cc3ccc(OC)cc3[nH]2)C[C@H]1C1CCN(C)CC1	KDM5B inhibitor 20µM
O=C(Cc1cccc(Cl)c1)NC1CCN(c2ccc3nnc(C4CC4)n3n2)C1 (stereo unspecified)	none (no result: SNCA viab count, KDM5B inhibitor, SNCA expr inhib)
O=C(Nc1cccc(F)c1)Nc1ccc2n(c1=O)C[C@H]1C[C@@H]2CN(C(=O)c2ccc(F)cc2)C1	KDM5B inhibitor 28µM
COCCn1cc2c3c(cccc31)CN(C(=O)COc1cccc(C)c1)CC2	KDM5B inhibitor 31.6µM
CCOC(=O)c1cccnc1N1C[C@H]2OC(=O)N(Cc3ccccn3)[C@H]2C1	KDM5B inhibitor 28µM
O=C(NCc1nnc2c(-c3nc(C4CC4)no3)cccn12)c1nccc2ccccc12	KDM5B inhibitor inconclusive
CN1CCCN(Cc2ccc3c(c2)OCO3)c2ccccc21	none (no result: KDM5B inhibitor)
CCC(C(=O)N1CCN(Cc2ccc(C)c(C)c2)C(=O)C1)n1cccn1 (stereo unspecified)	none
O=C(NC1CC1)C1CCCN(c2nccc(Nc3ccccc3F)n2)C1 (stereo unspecified)	none (no result: KDM5B inhibitor)
CSc1ccc(-c2noc(-c3ncn4c3COC(c3ccccc3Cl)C4)n2)cc1 (stereo unspecified)	KDM5B inhibitor 25µM
CN(C)C[C@@H]1CN(c2ncccn2)C[C@H]1NC(=O)c1ccc2cc[nH]c2c1	KDM5B inhibitor 25.1µM, SNCA expr inhib inconclusive
CCc1noc(-c2cccn3c(CNC(=O)c4cc(C)cc(C)c4)nnc23)n1	KDM5B inhibitor inconclusive
O=C(NC1CC(c2nnc(CO)n2C2CC2)C1)c1nc2ccccc2[nH]1 (stereo unspecified)	KDM5B inhibitor 31.6µM
Cc1cc(C)n2ncc(C(=O)N3CCC(=O)N(CC4CC4)C(C(C)C)C3)c2n1 (stereo unspecified)	KDM5B inhibitor 32µM
CNC(=O)[C@@H]1CN(C(=O)c2ccc(C)[nH]c2=O)C[C@H]1c1nc(COC)no1	SNCA viab count inconclusive, KDM5B inhibitor 25µM
Cc1ccc(Nc2ccnc(N3CCCC3C(=O)NCCCc3ccccc3)n2)cc1 (stereo unspecified)	SNCA expr inhib inconclusive (no result: KDM5B inhibitor)
Cc1nc2scc(CC(=O)N3CCCC3)n2c(=O)c1-c1cc(C)n(-c2ccc(F)cc2)n1	KDM5B inhibitor inconclusive
CC(C)C(=O)N[C@H]1[C@H](O)[C@H](O)C[C@@H]1c1ccc(N2CCOCC2)nc1	KDM5B inhibitor 39.8µM
Cn1cc2c3c(cccc31)CN(C(=O)C1CCC1)CC2	KDM5B inhibitor 32µM
CC(=O)Nc1ccccc1-c1nccc2c(=O)cc(N(C)C3CCOCC3)oc12	KDM5B inhibitor 35µM
Cc1nc2ncccn2c1C(=O)N1CCC(=O)N(CC2CC2)C(C(C)C)C1 (stereo unspecified)	KDM5B inhibitor 28µM
Cc1cccc(-c2cccc(CN3CCC(N[S+](=O)([O-])c4cccc(C(F)(F)F)c4)CC3)c2)c1	SNCA expr inhib inconclusive (no result: KDM5B inhibitor)
O=C(NCc1nnc2cc(-c3nc(C4CC4)no3)ccn12)c1ccc(F)c(F)c1	KDM5B inhibitor 28.2µM
COC(=O)C(NC(=O)N1CCc2nc3cc(-c4ccccc4)[nH]n3c(=O)c2C1)C(C)C (stereo unspecified)	KDM5B inhibitor 25µM, SNCA expr inhib inconclusive
Cn1ncc2c(C(=O)NCc3cccs3)cc(-c3cccnc3)nc21	none (no result: KDM5B inhibitor)
Cc1cccc(C)c1NC(=O)Cn1ccn2nc3c(c2c1=O)CCCC3	SNCA expr inhib inconclusive
O=C1CC2CCN(C(=O)c3ccc(F)cc3)CC2CCN1 (stereo unspecified)	none
COc1cccc(OC)c1C(=O)N1CC(=O)N(CCOc2ccccc2)CC(O)C1 (stereo unspecified)	none (no result: SNCA viab count, KDM5B inhibitor, SNCA expr inhib)
c1cc(-c2cc3c(ccn3Cc3ccncc3)c(N3CCOCC3)n2)c2cc[nH]c2c1	KDM5B inhibitor 20µM
O=c1cc(N2CCOCC2)oc2c(-c3ccccc3Oc3ccccc3)nccc12	SNCA viab count inconclusive, KDM5B inhibitor inconclusive
Cc1cc(C)cc(C(=O)NCc2nnc3c(-c4nc(C)no4)cccn23)c1	KDM5B inhibitor inconclusive
O=C(NC1CCCCCC1)C1CCN(C(=O)c2ccc(-c3cccs3)cc2)CC1	none (no result: SNCA viab count, KDM5B inhibitor, SNCA expr inhib)
CN(C)C(=O)CCS(=O)(=O)Cc1coc(-c2ccc(F)cc2)n1	none (no result: IP6K1 inhibitor, SNCA viab count, SNCA expr inhib)
COc1ccc(F)cc1-c1ccc(CN2CCCCC2C(=O)NC(C)CCc2ccccc2)cc1 (stereo unspecified)	none (no result: SNCA viab count, KDM5B inhibitor, SNCA expr inhib)
O=C(Nc1ccc2nnc(-c3ccc(C(=O)N4CCCCC4)cc3)n2c1)C1CCC1	KDM5B inhibitor 20µM, SNCA expr inhib inconclusive
N#Cc1cccnc1N1CC[C@@H](N2CCC(O)CC2)[C@H](O)C1	KDM5B inhibitor 25µM
COc1ccc(OC)c(NC(=O)c2cc3c(N4CCSCC4)nc(C)cn3n2)c1	none
O=C(NC1CC(c2nnc(CO)n2C2CC2)C1)c1csc(-c2ccccc2)n1 (stereo unspecified)	SNCA expr inhib inconclusive

Screening data (PubChem)
